This is an account of results in PubChem BioAssay (EPA / NIEHS).

Conditions in all cases: mRNA level, 48 h; actives raise or lower the signal
Read-out in assay [1]: Broad substrate specificity ATP-binding cassette transporter ABCG2 (Homo sapiens) (UniProt Q9UNQ0)
Briefly: LTEA_HepaRG_ABCG2: Life Technologies and Expression Analysis (LTEA) Assay for ABC Transporter (ABCG2) using HepaRG (AID 2283465). The procedure, abridged:
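ABCG2 transcript was quantified by TaqMan qRT-PCR against three housekeeping genes in HepaRG cells. Cells were treated in duplicate for 48 h across an 8-point half-log series up to 100 uM, with 0.5% DMSO vehicle. Gain or loss versus DMSO was fit.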

Read-out in assay [2]: ATP-citrate lyase (ACLY), ACLY (gene 47)
Description: LTEA_HepaRG_ACLY: Life Technologies and Expression Analysis (LTEA) Assay for ATP-citrate lyase (ACLY) using HepaRG (AID 2283466). The procedure, abridged: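 ACLY mRNA quantified by qRT-PCR on Fluidigm arrays against three housekeeping genes, after 48 h chemical treatment of HepaRG cells (top concentration 100 uM, half-log steps, 0.5% DMSO vehicle). Up- or down-regulation fitted relative to DMSO.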

Read-out in assay [3]: Peroxisomal acyl-coenzyme A oxidase 1 (ACOX1) gene, ACOX1 (gene 51)
Description: LTEA_HepaRG_ACOX1: Life Technologies and Expression Analysis (LTEA) Assay for Peroxisomal acyl-coenzyme A oxidase 1 (ACOX1) gene using HepaRG (AID 2283467). The procedure, abridged: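 ACOX1 transcript levels were quantified by TaqMan qRT-PCR against three housekeeping genes after 48 h chemical exposure of differentiated human HepaRG cells. Exposure used eight half-log steps topping at 100 uM, 0.5% DMSO vehicle, in duplicate. Bidirectional curve fits were made relative to DMSO.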

Read-out in assay [4]: Bcl-2 (BAD) gene, BAD (gene 572)
Description: LTEA_HepaRG_BAD: Life Technologies and Expression Analysis (LTEA) Assay for Bcl-2 (BAD) gene using HepaRG (AID 2283469). The procedure, abridged:
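Read-out: qRT-PCR of BAD mRNA, normalized to three housekeeping genes. Human HepaRG cultures got 48 h chemical exposure in 0.5% DMSO, duplicate eight-point half-log series topping at 100 uM. Gain or loss of signal fitted versus DMSO vehicle.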

Read-out in assay [5]: Bcl-2 (BAX) gene, BAX (gene 581)
Description: LTEA_HepaRG_BAX: Life Technologies and Expression Analysis (LTEA) Assay for Bcl-2 (BAX) gene using HepaRG (AID 2283470). The procedure, abridged: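 qRT-PCR read-out of BAX mRNA, normalized to three housekeeping genes, after 48 h chemical exposure of human HepaRG cells in serum-free induction medium; eight-point half-log series, top 100 uM, 0.5% DMSO vehicle; bidirectional fit versus DMSO.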

Read-out in assay [6]: adenosine kinase (ADK) gene, ADK (gene 132)
Description: LTEA_HepaRG_ADK: Life Technologies and Expression Analysis (LTEA) Assay for adenosine kinase (ADK) gene using HepaRG (AID 2283471). The essentials:
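Differentiated HepaRG cells dosed 48 h in serum-free induction medium, 0.5% DMSO vehicle, eight half-log concentrations from 100 uM, in duplicate. ADK mRNA by TaqMan qRT-PCR normalised to ACTB, GAPDH, POLR2A; bidirectional fit versus DMSO.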

Read-out in assay [7]: Alpha-fetoprotein (AFP) gene, AFP (gene 174)
Description: LTEA_HepaRG_AFP: Life Technologies and Expression Analysis (LTEA) Assay for Alpha-fetoprotein (AFP) gene using HepaRG (AID 2283472). The procedure, abridged:
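qRT-PCR (Fluidigm TaqMan) readout of AFP transcript, normalized to three housekeeping genes, fitted bidirectionally against 0.5% DMSO baseline. HepaRG cells received chemicals for 48 h in serum-free induction medium, top concentration 100 uM, half-log steps.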

Read-out in another assay: BCL2L11 (gene 10018)
Briefly: LTEA_HepaRG_BCL2L11: Life Technologies and Expression Analysis (LTEA) Assay for Bcl-2 (BCL2L11) gene using HepaRG (AID 2283473). The procedure, abridged: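 Read-out is BCL2L11 transcript level by qRT-PCR, normalized to three housekeeping genes and fitted bidirectionally against 0.5% DMSO vehicle. HepaRG cells received chemicals for 48 h in serum-free induction medium, 100 uM down in half-log dilutions.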

Read-out in assay [8]: Apolipoprotein A-V (APOA5) gene, APOA5 (gene 116519)
Description: LTEA_HepaRG_APOA5: Life Technologies and Expression Analysis (LTEA) Assay for Apolipoprotein A-V (APOA5) gene using HepaRG (AID 2283474). The procedure, abridged:
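Readout is APOA5 transcript level by qRT-PCR on Fluidigm dynamic arrays, normalized to three housekeeping genes. HepaRG cultures received chemicals for 48 h at up to 100 uM (half-log steps, 0.5% DMSO), with gain or loss scored relative to DMSO.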

SMILES strings stand for the structures. Active and inactive are the calls of the source. Rule for the calls: active = hit-call score of the fitted dose curve at least 0.9, where 1 is the maximum; inactive = score below 0.9.

Sequence of Broad substrate specificity ATP-binding cassette transporter ABCG2 (Homo sapiens) (Q9UNQ0 whole entry, looked up): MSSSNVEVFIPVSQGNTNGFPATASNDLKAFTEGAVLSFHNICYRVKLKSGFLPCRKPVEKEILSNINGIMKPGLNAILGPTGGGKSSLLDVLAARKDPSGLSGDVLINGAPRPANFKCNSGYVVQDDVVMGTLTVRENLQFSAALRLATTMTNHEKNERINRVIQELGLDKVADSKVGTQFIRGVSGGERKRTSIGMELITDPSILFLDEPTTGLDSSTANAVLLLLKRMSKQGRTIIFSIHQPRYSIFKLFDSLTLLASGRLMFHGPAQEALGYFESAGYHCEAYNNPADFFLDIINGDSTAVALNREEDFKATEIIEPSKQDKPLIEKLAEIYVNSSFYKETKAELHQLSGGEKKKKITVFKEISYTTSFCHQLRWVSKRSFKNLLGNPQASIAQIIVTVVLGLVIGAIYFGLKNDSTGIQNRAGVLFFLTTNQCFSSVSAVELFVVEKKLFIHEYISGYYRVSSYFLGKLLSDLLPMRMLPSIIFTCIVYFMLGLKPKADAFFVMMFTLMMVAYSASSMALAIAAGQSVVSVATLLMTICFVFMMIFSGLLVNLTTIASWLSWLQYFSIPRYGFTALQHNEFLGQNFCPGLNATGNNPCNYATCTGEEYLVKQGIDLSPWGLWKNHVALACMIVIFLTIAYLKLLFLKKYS

Turning to `c1ccc2c(c1)Cc1ccccc1-2`, the call in assay [1], in assay [2], in assay [3], in assay [4], in assay [5] and in assay [6] was inactive. The compound was classed as inactive (in assay [7]; with BCL2L11 (gene 10018); in [8]).
On to `OC1CCC(C2CCCCC2)CC1` (centres undefined), for which the compound was classed as inactive in assay [1], in [2], in assay [3], in [4], in assay [5] and in [6]. Further, the result (in assay [7]; with BCL2L11 (gene 10018); in assay [8]) was inactive.
For `COc1ccc([N+](=O)[O-])cc1N`, the compound was classed as inactive in [1], in assay [2], in assay [3], in assay [4], in [6] and in assay [7]. In addition, the outcome (with BCL2L11 (gene 10018); in [8]) was inactive.
On to `O=c1c(-c2ccc(O)cc2)coc2cc(O)ccc12`, for which the result in assay [1], in [2], in [3], in [4], in assay [6] and in assay [7] was inactive. Moreover, the compound was classed as inactive (in the assay with BCL2L11 (gene 10018); in assay [8]).
On to `OCCC(F)(F)C(F)(F)C(F)(F)C(F)(F)C(F)(F)C(F)(F)C(F)(F)C(F)(F)F`, for which the compound was classed as inactive in assay [1], in assay [2], in [3], in [4], in assay [5] and in assay [6]. Moreover, the compound was called inactive (in assay [7]; with BCL2L11 (gene 10018); in assay [8]).
Consider `CCCCOCCO`, for which the compound was classed as inactive in [1], in assay [2], in [3], in [4], in assay [6] and in assay [7]. For the same compound, the compound was classed as inactive (with BCL2L11 (gene 10018); in [8]).
On to `CC[C@H](c1ccc(O)cc1)[C@@H](CC)c1ccc(O)cc1`, for which the outcome in [1], in [4], in assay [7] and in assay [8] was inactive. For the same compound, the AC50 in assay [2] was 83.9 µM (active); in [3] it was 77.8 µM (active); in assay [6], 77.1 µM (active); with BCL2L11 (gene 10018), 77.7 µM (active).
As for `OCCC(F)(F)C(F)(F)C(F)(F)C(F)(F)C(F)(F)C(F)(F)F`, the compound was classed as inactive in assay [1], in assay [2], in assay [3], in [4], in assay [6] and in assay [7]. The outcome (with BCL2L11 (gene 10018); in assay [8]) was inactive.
Turning to `OC1CCCCC1`, the call in assay [1], in assay [2], in assay [3], in [4], in assay [6] and in assay [7] was inactive. For the same compound, the compound was called inactive (in the assay with BCL2L11 (gene 10018); in assay [8]).
Take `CCOC(=O)CC(O)(CC(=O)OCC)C(=O)OCC`: the call in assay [1], in assay [2], in [3], in [4], in [6] and in assay [7] was inactive. The compound was called inactive (in the assay with BCL2L11 (gene 10018); in [8]).
For `C#C[C@]1(O)CC[C@H]2[C@@H]3CCC4=CC(=O)CC[C@@H]4[C@H]3CC[C@@]21C`, the AC50 is 15.4 µM (active) in assay [1], 9.92 µM (active) in assay [6] and 9.92 µM (active) in [8]. In addition, the result (in assay [2]; in [3]; in assay [4]; in assay [5]; in assay [7]; with BCL2L11 (gene 10018)) was inactive.
On to `CCCCCCCCC(=O)O`, for which the result in assay [1], in assay [2], in assay [3], in assay [4], in [6] and in assay [7] was inactive. Further, the result (with BCL2L11 (gene 10018); in assay [8]) was inactive.
`CCCCCCC(=O)O`: the result in assay [1], in assay [2], in assay [3], in assay [4], in assay [6] and in [7] was inactive. Also, the outcome (with BCL2L11 (gene 10018); in assay [8]) was inactive.
Consider `CC(C)(C)c1ccc(O)c(C(C)(C)C)c1`, for which the outcome in [1], in assay [2], in assay [3], in [4], in assay [6] and in assay [7] was inactive. Besides, the result (in the assay with BCL2L11 (gene 10018); in assay [8]) was inactive.
As to `CCCCCCCC(=O)O`, the compound was classed as inactive (in assay [1]; in assay [4]; in assay [5]; in [6]; in assay [7]; with BCL2L11 (gene 10018)). The compound was called inactive in assay [8]. Moreover, the AC50 was 12.4 µM (active) in assay [2] and 12.5 µM (active) in [3].
With `CC(=O)CC(C)(C)O`, the result in [1], in [2], in assay [3], in [4], in [5] and in [6] was inactive. In addition, the call (in assay [7]; with BCL2L11 (gene 10018); in assay [8]) was inactive.
